# Measured values reported in PubChem BioAssay (NCATS).
# Inconclusive results are not listed. Entries that show only a call come without a potency. Calls of active or inactive are those of the source. The call rests on the fitted dose curve; in most records, active means well fitted curve in the direction sought with a large enough effect; inconclusive means small, poorly fitted or top-dose-only effect, or another doubt; inactive means no such curve, though single readings can be large; an effect the other way counts as inactive or inconclusive.
# Legend:
# [1] = qHTS of pediatric cancer cell lines to identify multiple opportunities for drug repurposing: Primary screen for TC32 cells (AID 1347089); further: nearly all actives have a fitted effect of over 60% in size
# How it was run: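 A viability screen of TC32 cells was run over 48 h, with primary MIPE doses spanning 0.78 nM–46 µM and NPC doses 0.59 nM–46 µM. ATP luminescence (CellTiter-Glo) served as the read-out.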
# [2] = qHTS of pediatric cancer cell lines to identify multiple opportunities for drug repurposing: Primary screen for DAOY cells (AID 1347090); further: nearly all actives have a fitted effect of over 55% in size
# How it was run: (§1)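 Viability measured as metabolically active cells via CellTiter-Glo luminescence following 48 hours of compound exposure, 11-point dilutions in confirmatory testing. 500-1,000 cells/well plated 5 hours before dosing; controls were DMSO and 2.3 µM bortezomib.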
# [3] = qHTS of pediatric cancer cell lines to identify multiple opportunities for drug repurposing: Primary screen for A673 cells (AID 1347092); further: nearly all actives have a fitted effect of over 45% in size
# How it was run: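 Titration-based qHTS on A673 cells: MIPE compounds spanned 11 points (0.78 nM to 46 µM final), NPC compounds 8 points (0.59 nM to 46 µM final). Viability after 48 h was measured by ATP luminescence.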
# [4] = qHTS of pediatric cancer cell lines to identify multiple opportunities for drug repurposing: Primary screen for SK-N-MC cells (AID 1347093)
# How it was run: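 Metabolically active cells were quantified by ATP-dependent luminescence (CellTiter-Glo, 15 min at room temperature) following 48 h treatment. Cells had been plated at 500-1,000 per well and settled for 5 h beforehand.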
# [5] = qHTS of pediatric cancer cell lines to identify multiple opportunities for drug repurposing: Primary screen for BT-37 cells (AID 1347094)
# How it was run: (§2)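 Following a 5-hour attachment period, cells at 500-1,000/well received compounds and were cultured for 48 hours. CellTiter-Glo was added and luminescence read to estimate viable, metabolically active cells.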
# [6] = qHTS of pediatric cancer cell lines to identify multiple opportunities for drug repurposing: Primary screen for NB-EBc1 cells (AID 1347095)
# How it was run: as §2
# [7] = qHTS of pediatric cancer cell lines to identify multiple opportunities for drug repurposing: Primary screen for Saos-2 cells (AID 1347097); further: nearly all actives have a fitted effect of over 40% in size
# How it was run: as §2
# [8] = qHTS of pediatric cancer cell lines to identify multiple opportunities for drug repurposing: Primary screen for SK-N-SH cells (AID 1347098); further: nearly all actives have a fitted effect of over 65% in size
# How it was run: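 Cells (500-1,000/well) rested 5 h, then received compounds for 48 h; metabolically active cells were measured by CellTiter-Glo luminescence. Final concentrations spanned up to 46 µM (MIPE, 11-point) or 0.59 nM-46 µM (NPC, 8-point) in primary screens, 11-point in follow-ups.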
# [9] = qHTS of pediatric cancer cell lines to identify multiple opportunities for drug repurposing: Primary screen for SJ-GBM2 cells (AID 1347091)
# How it was run: as §1
# [10] = qHTS of pediatric cancer cell lines to identify multiple opportunities for drug repurposing: Primary screen for U-2 OS cells (AID 1347096); further: nearly all actives have a fitted effect of over 50% in size
# How it was run: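 Viability after 48 h compound treatment at 37C, 500-1,000 cells/well, read as ATP luminescence with CellTiter-Glo. Primary screens used 11-point (MIPE, 0.78 nM-46 µM) or 8-point (NPC, 0.59 nM-46 µM) final concentrations; follow-up screens used 11-point dilutions.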
# Potency means the concentration at half of the fitted maximal effect.
SMILES,Potency [1],Potency [2],Potency [3],Potency [4],Potency [5],Potency [6],Potency [7],Potency [8],Potency [9],Potency [10]
CC(C)(C)[C@]1(O)C[C@@H]2OC(=O)C[C@@]23C(=O)O[C@@H]2OC(=O)[C@H](O)C213 (some centres not stated),inactive,inactive,inactive,inactive,inactive,inactive,inactive,–,–,–
OCCCBr,inactive,inactive,inactive,inactive,inactive,inactive,–,inactive,–,–
S=C(SSC(=S)N1CCCCC1)N1CCCCC1,938 nM (active),26.6 nM (active),26.6 nM (active),37.6 nM (active),309 nM (active),–,37.6 nM (active),–,–,–
CN1[C@H]2CC(O)C[C@H]1[C@H]1O[C@H]12 (some centres not stated),inactive,–,18700 nM (active),9350 nM (active),–,–,13200 nM (active),–,9350 nM (active),–
COC(=O)[C@@H](N)CCCN=C(N)N[N+](=O)[O-],inactive,–,–,6620 nM (active),inactive,inactive,inactive,6070 nM (active),inactive,inactive
CC1=C(O)C(=O)C=C2C1=CC=C1[C@@]2(C)CC[C@@]2(C)[C@@H]3C[C@](C)(C(=O)O)CC[C@]3(C)CC[C@]12C,7390 nM (active),935 nM (active),1180 nM (active),833 nM (active),4850 nM (active),743 nM (active),2350 nM (active),3040 nM (active),–,–
C[C@@]12OC(=O)[C@]1([C@@H](O)[C@@H]1C=CCCC1)NC(=O)[C@H]2CCCl,7390 nM (active),118 nM (active),46.9 nM (active),8.3 nM (active),96.8 nM (active),10.5 nM (active),37.2 nM (active),171 nM (active),–,–
CCOP(=O)(OCC)C(C)NC(=O)N(CCCl)N=O (configuration not stated),inactive,inactive,inactive,inactive,inactive,–,inactive,inactive,–,–
Cc1c(C(=O)Nc2cccc(C(F)(F)F)c2)cc(-c2ccccc2)n1CCCN1CCOCC1,inactive,–,11800 nM (active),13200 nM (active),27300 nM (active),18700 nM (active),–,24100 nM (active),18700 nM (active),–
CCCC[N+]1(C)[C@H]2CC(OC(=O)[C@H](CO)c3ccccc3)C[C@H]1[C@H]1O[C@H]12 (some centres not stated),inactive,inactive,inactive,inactive,–,inactive,–,inactive,–,inactive
CC1(N2CCC(n3c([C@@H]4CCCNC4)nc4ccccc43)CC2)CCCCCCC1,inactive,inactive,11800 nM (active),–,–,inactive,–,30400 nM (active),–,inactive
COC[C@H]1OC(=O)c2coc3c2[C@@]1(C)C1=C(C3=O)[C@@H]2CC[C@H](O)[C@@]2(C)C[C@@H]1OC(C)=O,inactive,14800 nM (active),9350 nM (active),296 nM (active),6850 nM (active),526 nM (active),2090 nM (active),27100 nM (active),–,–
Oc1ccc2c3c1O[C@H]1[C@@H](O)C=C[C@H]4[C@@H](C2)NCC[C@@]341,inactive,inactive,inactive,inactive,inactive,inactive,–,inactive,–,–
Clc1ccccc1C(c1ccccc1)(c1ccccc1)n1cccn1,inactive,inactive,inactive,inactive,inactive,–,inactive,inactive,–,–
ClC1=C(Cl)[C@]2(Cl)[C@@H]3[C@@H]4C[C@@H]([C@H]5O[C@@H]45)[C@@H]3[C@@]1(Cl)C2(Cl)Cl,inactive,38600 nM (active),–,19300 nM (active),–,–,38600 nM (active),–,–,–
O=C(Oc1ccc([N+](=O)[O-])cc1)N1CCC(C(O)(c2ccc3c(c2)OCO3)c2ccc3c(c2)OCO3)CC1,inactive,inactive,–,16600 nM (active),–,inactive,–,inactive,–,inactive
CC(O)=C(C#N)C(=O)Nc1cc(Br)ccc1Br,inactive,inactive,inactive,332 nM (active),inactive,–,–,–,–,inactive

SMILES,Potency [1],Potency [2],Potency [3],Potency [4],Potency [5],Potency [6],Potency [7],Potency [8],Potency [9],Potency [10]
O=c1[nH]c2ccccc2n1C1CCN(Cc2ccc(-c3[nH]c4cc5ncnc5cc4nc3-c3ccccc3)cc2)CC1,inactive,inactive,–,833 nM (active),–,20900 nM (active),16600 nM (active),inactive,–,–
C[C@H]1CCCC=CC2C[C@H](O)C[C@@H]2[C@H](O)C=CC(=O)O1 (some centres not stated),13.1 nM (active),–,–,1 nM (active),1 nM (active),1 nM (active),3720 nM (active),1 nM (active),1 nM (active),1 nM (active)
CC(=Cc1csc(C)n1)[C@@H]1C[C@H]2O[C@]2(C)CCC[C@H](C)[C@@H](O)[C@@H](C)C(=O)C(C)(C)[C@@H](O)CC(=O)O1,3.7 nM (active),–,–,1 nM (active),–,16.6 nM (active),1 nM (active),inactive,–,–
O=C(O)COc1nc(Cl)c(Cl)cc1Cl,–,inactive,inactive,1 nM (active),inactive,inactive,1 nM (active),inactive,inactive,–
CCOC(=O)Nc1ccc(NCc2ccc(F)cc2)cc1N,–,inactive,18700 nM (active),–,inactive,inactive,–,–,inactive,inactive
COCCOCCO,–,inactive,inactive,inactive,inactive,inactive,–,inactive,inactive,inactive
COc1ccc(N(C(=O)Oc2c(C)cccc2C)c2ccnc(Nc3ccc(N4CCN(C)CC4)cc3)n2)c(OC)c1,inactive,–,935 nM (active),1320 nM (active),15300 nM (active),8330 nM (active),–,242 nM (active),–,inactive
CC(C)(C)c1cc(C=C(C#N)C#N)cc(Br)c1O,inactive,–,–,–,–,4690 nM (active),–,–,2640 nM (active),inactive
CCCCCC[C@H]1C(=O)O[C@H](C)[C@H](NC(=O)c2cccc(NC=O)c2O)C(=O)O[C@@H](C)[C@@H]1OC(=O)CC(C)C,–,37.2 nM (active),296 nM (active),46.9 nM (active),–,23.5 nM (active),11800 nM (active),inactive,187 nM (active),inactive
N=c1c2c(-c3ccccc3)c(-c3ccccc3)n(Cc3ccccc3)c2ncn1C1CCC(O)CC1 (configuration not stated),–,inactive,18700 nM (active),16600 nM (active),968 nM (active),590 nM (active),23500 nM (active),–,18700 nM (active),–
O=C(N[C@H]1CN2CCC1CC2)c1ccc(Cl)cc1,–,18700 nM (active),5900 nM (active),1660 nM (active),–,inactive,–,6810 nM (active),inactive,–
COc1cc([C@@H]2c3cc4c(cc3[C@@H](O)C3COC(=O)C32)OCO4)cc(OC)c1O (some centres not stated),370 nM (active),–,37.2 nM (active),46.9 nM (active),–,6.6 nM (active),20.9 nM (active),–,–,inactive
O=S(=O)(O)C(F)(F)C(F)(F)C(F)(F)C(F)(F)C(F)(F)C(F)(F)C(F)(F)C(F)(F)F,–,inactive,inactive,inactive,inactive,inactive,inactive,inactive,inactive,inactive
C[C@@H]1O[C@@H](O[C@@H]2C=C3CC[C@@H]4[C@@H](CC[C@]5(C)[C@H](c6ccc(=O)oc6)CC[C@@]45O)[C@@]3(C)CC2)[C@H](O)[C@H](O)[C@H]1O,–,14.8 nM (active),14.8 nM (active),8.3 nM (active),9.7 nM (active),41.8 nM (active),–,96.1 nM (active),8.3 nM (active),23.5 nM (active)
C1CCC(NC2CCCCC2)CC1,–,inactive,inactive,inactive,inactive,inactive,inactive,inactive,inactive,inactive
CC(=CCCC1=CCC(C2=CC(=O)OC2O)OC1O)CCC1=C(C)CCCC1(C)C (configuration not stated),–,inactive,inactive,–,inactive,inactive,inactive,–,inactive,–
O=C(Nc1ccncc1)C(=O)c1cn(Cc2ccc(Cl)cc2)c2ccccc12,–,93.5 nM (active),74.3 nM (active),66.2 nM (active),217 nM (active),26.4 nM (active),37.2 nM (active),–,41.8 nM (active),–
